Compound activity from PubChem BioAssay.
This excerpt belongs to a sample that is enriched for hits.
Artemis inh: Artemis endonuclease inhibitors, primary screen, biochemical, fluorescence intensity, FAM/BHQ-1 hairpin substrate; Protein artemis (Homo sapiens), Q96SD1; recombinant Artemis, quenched FAM hairpin cleavage fluorescence; inhibition, % at 10 µM; 30,000 tested, 0.78% active; AID 686954, 2013;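 active = at 10 µM dose, at least 30% inhibition, measured as corrected fluorescence normalized to stimulator and neutral control wells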
Target sequence (Q96SD1 whole entry, looked up): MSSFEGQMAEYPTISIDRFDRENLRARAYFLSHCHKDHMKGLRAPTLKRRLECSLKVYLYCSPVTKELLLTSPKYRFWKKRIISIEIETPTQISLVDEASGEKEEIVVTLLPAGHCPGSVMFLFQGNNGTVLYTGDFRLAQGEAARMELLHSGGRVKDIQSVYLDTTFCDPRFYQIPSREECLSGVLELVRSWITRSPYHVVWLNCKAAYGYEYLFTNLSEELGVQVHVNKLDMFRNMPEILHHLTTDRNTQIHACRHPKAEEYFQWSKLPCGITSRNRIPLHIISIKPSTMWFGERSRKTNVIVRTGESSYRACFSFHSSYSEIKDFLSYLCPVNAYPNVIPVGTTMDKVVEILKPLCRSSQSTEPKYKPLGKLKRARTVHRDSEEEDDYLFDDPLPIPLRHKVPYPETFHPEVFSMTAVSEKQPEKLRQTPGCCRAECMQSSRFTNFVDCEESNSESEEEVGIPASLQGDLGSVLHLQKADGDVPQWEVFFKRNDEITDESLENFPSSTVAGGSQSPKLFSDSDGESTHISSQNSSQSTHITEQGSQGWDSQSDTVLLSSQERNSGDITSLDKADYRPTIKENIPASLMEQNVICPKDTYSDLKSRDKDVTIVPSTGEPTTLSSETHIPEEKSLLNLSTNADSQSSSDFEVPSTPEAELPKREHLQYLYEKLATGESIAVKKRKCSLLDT
Active calls of the source: *.

SMILES	Artemis inh
COc1cccc(/C=N/NC(=O)c2ccccc2N(Cc2ccccc2)S(=O)(=O)c2ccccc2)c1OC	11.5
COC(=O)COc1ccc(C2NC(=O)NC(c3ccccc3)=C2C(C)=O)cc1OC (stereo unspecified)	3.7
O=C(NCc1cccnc1)/C(=C/c1ccc(-c2cccc(Cl)c2)o1)S(=O)(=O)c1ccccc1	1.4
CCOc1ccc2nc(NC(=O)C(CCSC)NS(=O)(=O)c3cccs3)sc2c1 (stereo unspecified)	-0.6
CCOC(=O)/C(N=Nc1ccc(F)cc1)=C(/O)c1ccc([N+](=O)[O-])cc1	-1.8
O=C(N/N=C\c1ccc(F)cc1)c1csnn1	-12.7
CCCC(C)NC(=O)c1ccc(C2SCC(=O)N2Cc2ccco2)cc1 (stereo unspecified)	6.7
Cc1ccc(NC(=O)c2c(Cl)n(C)c3ccccc23)cc1	-3.2
COc1ccc(-c2nc(C#N)c(NC(C)c3ccccc3)o2)cc1OC (stereo unspecified)	5.7
COc1ccc2c(CC(=O)OCC(=O)NC(=O)c3cccn3C)coc2c1	5.4
Cc1ccccc1-c1coc2cc(O)ccc2c1=O	7.7
c1ccc(-c2ccc(-c3cnc4n3CCCCC4)cc2)cc1	-1.8
COc1cccc(-n2c(SCC(=O)N3c4ccccc4CC3C)nnc2-c2ccco2)c1 (stereo unspecified)	17.2
Cn1c(Oc2ccccc2NCc2cccc(Br)c2)cc(=O)n(C)c1=O	2.4
O=C(NCc1ccco1)c1ccc2snnc2c1	-0.3
CC1=Nn2c(nc(-c3ccccc3)c2-c2ccccc2)NC(=O)C1Br (stereo unspecified)	2.8
Cn1cccc1/C=N/n1c(-c2ccccc2)n[nH]c1=S	-1.0
Cc1ccccc1NC(=O)CN1C(=O)S/C(=C\c2cccn2-c2cccc(C(=O)O)c2)C1=O	22.4
COc1ccccc1OC(=O)CN1C(=O)c2ccccc2C1=O	0.9
Cc1ccc(NC(=O)c2ccc(Cl)c(N3C(=O)C=CC3=O)c2)cc1	1.7
Cc1cc(/C=N/n2cnnc2)c(C)n1-c1ccc(OCc2ccc(Cl)cc2Cl)cc1	42.2*
O=[N+]([O-])c1ccccc1/C=C/C=N/n1c(-c2ccc(Cl)cc2)n[nH]c1=S	30.5*
Cc1cnn(-c2ccc3nnc(-c4ccc(Cl)cc4)n3n2)c1	-1.1
CC(C)(NC(=O)N1CCOCC1)c1cccc(C(C)(C)NC(=O)N2CCOCC2)c1	-1.6
CCOC(=O)C1CCCN(C(=O)Cc2ccc(Cl)cc2)C1 (stereo unspecified)	-1.8
SMILES	Artemis inh
COC(=O)[C@@H]1[C@@H](C#N)C2(c3ccccc3-c3ccccc32)N(c2ccc(Cl)cc2)N1C#N	39.6*
CCOC(=O)CSc1nc(C)c2ccc(C)cc2n1	-5.8
O=C(NC1CCCCCCC1)c1ccccc1O	-0.1
Cn1c(NCc2ccco2)nc2c1c(=O)n(Cc1ccc(Cl)c(Cl)c1)c(=O)n2C	8.8
O=C(NCCCNC(=O)c1ccco1)c1ccco1	7.2
COc1cc(-n2ccnc2SC)c(Cl)cc1Cl	51.5*
O=C(O)C(=O)/C(=C\c1ccccc1)c1ccc2ccccc2n1	-8.4
Cc1ccc(-c2csc3ncnc(N4CCN(C(=O)c5ccccc5)CC4)c23)cc1	6.8
Cc1ccc2[nH]c(=O)c(CN(Cc3ccc4c(c3)OCO4)Cc3nnnn3Cc3ccco3)cc2c1	35.1*
Cc1ccc(Nc2nc(N)nc(CN3CCN(Cc4ccc5c(c4)OCO5)CC3)n2)cc1	1.5
Cc1nc(=S)n(-c2ccccc2)[nH]1	-4.6
O=C(Nc1cccnc1)C1(F)C(F)(F)C(F)(F)C(F)(F)C(F)(F)C1(F)F	-2.4
CS(=O)(=O)N(CC(=O)N/N=C/c1cccs1)c1cccc(Cl)c1Cl	-8.2
O=C1C(N2CCOCC2)=C(n2nnc3ccccc32)C(=O)c2ccccc21	35.6*
COc1cccc(/C=N/Nc2nc(Nc3ccccc3)nc(-n3nc(C)cc3C)n2)c1O	96.1*
CCCC1(CCC)NC(=O)N(CC(=O)N2CCN(C(=O)c3ccco3)CC2)C1=O	-5.0
Cc1cccc(C)c1NC(=O)C(c1ccc(Cl)cc1Cl)N1CCCCC1 (stereo unspecified)	9.8
Cc1ccc(C)n1-c1ccc(-c2nnc3n2CCCCC3)s1	11.1
CCOC(=O)C1CCCN(c2cc(C)nc3cc(-c4ccc(Cl)cc4)nn23)C1 (stereo unspecified)	1.4
COC(=O)CNC(=O)C(C)NC(=O)CNC(=O)OCc1ccccc1 (stereo unspecified)	0.5
O=C(O)C(=O)/C(=C\c1cccc2ccccc12)c1ccc2ccccc2n1	30.5*
CCN(CC)c1ccc(C2C(C(C)=O)C(=O)CC(C)(O)C2C(C)=O)cc1 (stereo unspecified)	-0.9
CC(=O)N(/N=C1\Sc2ccccc2C1=O)c1ccccc1	31.3*
Cc1cc(/C=N/n2cnnc2)c(C)n1-c1ccccc1	-4.4
Cc1ccc(C(=O)N/C(=C\c2ccc(-c3cc(Cl)ccc3Cl)o2)C(=O)NCc2cccnc2)cc1	34.1*
N#Cc1c(NC(=O)CCn2cnc3ccccc3c2=O)oc(-c2ccccc2)c1-c1ccccc1	8.4
